Data from PubChem BioAssay (NCATS).
Records with an inconclusive call do not appear. The source made the active and inactive calls. The call rests on the fitted dose curve; in most records, active means well fitted curve in the direction sought with a large enough effect; inconclusive means small, poorly fitted or top-dose-only effect, or another doubt; inactive means no such curve, though single readings can be large; an effect the other way counts as inactive or inconclusive.

Tests used:
[1] = Quantitative High-Throughput drug screen in 47 multiple myeloma cell lines against the NCATS MIPE library collection: AMO1_DSMZ cell viability assay (AID 1918927; further: nearly all actives have a fitted effect of over 30% in size; further: potency means the concentration at half of the fitted maximal effect); conditions: AMO1 myeloma cells viability, CellTiter-Glo ATP luminescence, 48 h; series mostly up to 45.8 µM
Outline: (§1)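 Relative luminescence from CellTiter-Glo served as the viability signal, referenced to DMSO-treated (100%) and cell-free medium (0%) controls. Treatment lasted 48 hours at 37C with 500 cells per well.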

[2] = Quantitative High-Throughput drug screen in 47 multiple myeloma cell lines against the NCATS MIPE library collection: ARP1_JJKsccF8 cell viability assay (AID 1918928; further: nearly all actives have a fitted effect of over 40% in size); conditions: ARP1 myeloma cells viability, CellTiter-Glo ATP, 48 h; series mostly up to 45.8 µM
Outline: (§2)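 Myeloma cells, 500 per well, were exposed to MIPE 4.0 drugs by pin transfer for 48 h at 37 °C, 5% CO2. Viability was read as ATP luminescence with CellTiter-Glo, normalised to DMSO-only (100%) and medium-only (0%) wells.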

[3] = Quantitative High-Throughput drug screen in 47 multiple myeloma cell lines against the NCATS MIPE library collection: ARD_JJKsccE7 cell viability assay (AID 1918929; further: potency means the concentration at half of the fitted maximal effect); conditions: ARD myeloma cell line viability, CellTiter-Glo, 48 h; series mostly up to 45.8 µM
Outline: as §1

[4] = Quantitative High-Throughput drug screen in 47 multiple myeloma cell lines against the NCATS MIPE library collection: Karpas620_DSMZ cell viability assay (AID 1918959); conditions: Karpas620 myeloma viability, CellTiter-Glo ATP luminescence, 48 h; series mostly up to 45.8 µM; further: nearly all actives have a fitted effect of over 30% in size; further: potency means the concentration at half of the fitted maximal effect
Outline: (§3)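 Inhibition of cell viability is measured here. Each line was plated at 500 cells per well, treated with MIPE 4.0 drugs, kept 48 hours at 37C, then assayed for ATP content by CellTiter-Glo luminescence.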

[5] = Quantitative High-Throughput drug screen in 47 multiple myeloma cell lines against the NCATS MIPE library collection: KMM1_JCRB cell viability assay (AID 1918960); conditions: KMM1 myeloma viability, CellTiter-Glo ATP luminescence, 48 h; series mostly up to 45.8 µM; further: nearly all actives have a fitted effect of over 30% in size; further: potency means the concentration at half of the fitted maximal effect
Outline: as §2

[6] = Quantitative High-Throughput drug screen in 47 multiple myeloma cell lines against the NCATS MIPE library collection: JIM3_ECACC cell viability assay (AID 1918963; further: nearly all actives have a fitted effect of over 35% in size; further: potency means the concentration at half of the fitted maximal effect); conditions: JIM3 myeloma viability, CellTiter-Glo ATP, 48 h; series mostly up to 45.8 µM
Outline: as §3

[7] = Quantitative High-Throughput drug screen in 47 multiple myeloma cell lines against the NCATS MIPE library collection: JIM1_ECACC cell viability assay (AID 1918964; further: potency means the concentration at half of the fitted maximal effect); conditions: JIM1 myeloma viability, CellTiter-Glo ATP luminescence, 48 h; series mostly up to 45.8 µM
Outline: as §1

[8] = Quantitative High-Throughput drug screen in 47 multiple myeloma cell lines against the NCATS MIPE library collection: JJN3_DSMZ cell viability assay (AID 1918966; further: nearly all actives have a fitted effect of over 50% in size; further: potency means the concentration at half of the fitted maximal effect); conditions: JJN3 myeloma cells viability, CellTiter-Glo ATP, 48 h; series mostly up to 45.8 µM
Outline: as §1

[9] = Quantitative High-Throughput drug screen in 47 multiple myeloma cell lines against the NCATS MIPE library collection: H1112_PLB cell viability assay (AID 1918967; further: nearly all actives have a fitted effect of over 30% in size; further: potency means the concentration at half of the fitted maximal effect); conditions: H1112 myeloma cells viability, ATP luminescence, 48 h; series mostly up to 45.8 µM
Outline: as §1

[10] = Quantitative High-Throughput drug screen in 47 multiple myeloma cell lines against the NCATS MIPE library collection: Karpas25_ECACC cell viability assay (AID 1918968; further: nearly all actives have a fitted effect of over 35% in size; further: potency means the concentration at half of the fitted maximal effect); conditions: Karpas25 myeloma viability, CellTiter-Glo ATP, 48 h; series mostly up to 45.8 µM
Outline: as §1

[11] = Quantitative High-Throughput drug screen in 47 multiple myeloma cell lines against the NCATS MIPE library collection: KMS12BM_JCRB cell viability assay (AID 1918971); conditions: KMS12BM myeloma viability, CellTiter-Glo ATP, 48 h; series mostly up to 45.8 µM; further: potency means the concentration at half of the fitted maximal effect; nearly all actives have a fitted effect of over 35% in size
Outline: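 CellTiter-Glo luminescence (ATP) after 48 h compound exposure, 37C/5% CO2; 500 cells/well; MIPE 4.0 approved/investigational drugs pinned in; DMSO = 100%, media only = 0% viability.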

[12] = Quantitative High-Throughput drug screen in 47 multiple myeloma cell lines against the NCATS MIPE library collection: KMS12PE_JCRB cell viability assay (AID 1918972); conditions: KMS12PE myeloma viability, CellTiter-Glo ATP, 48 h; series mostly up to 45.8 µM; further: nearly all actives have a fitted effect of over 30% in size; further: potency means the concentration at half of the fitted maximal effect
Outline: (§4)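 qHTS of the MIPE 4.0 collection: 500 myeloma cells/well, 48 h drug exposure at 37C in 5% CO2, then CellTiter-Glo for 5 min at room temperature before luminescence reading.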

[13] = Quantitative High-Throughput drug screen in 47 multiple myeloma cell lines against the NCATS MIPE library collection: INA6_PLB cell viability assay (AID 1918965; further: nearly all actives have a fitted effect of over 55% in size; further: potency means the concentration at half of the fitted maximal effect); conditions: INA6 myeloma viability, CellTiter-Glo ATP luminescence, 48 h; series mostly up to 45.8 µM
Outline: as §4

[14] = Quantitative High-Throughput drug screen in 47 multiple myeloma cell lines against the NCATS MIPE library collection: KMS20_JCRB cell viability assay (AID 1918973); conditions: CellTiter-Glo ATP, 48 h; series mostly up to 45.8 µM; further: potency means the concentration at half of the fitted maximal effect; nearly all actives have a fitted effect of over 45% in size
Outline: as §1

[15] = Quantitative High-Throughput drug screen in 47 multiple myeloma cell lines against the NCATS MIPE library collection: KMS27_JCRB cell viability assay (AID 1918970); conditions: KMS27 myeloma cells, CellTiter-Glo ATP viability, 48 h; viability (% of DMSO): at 45.8 µM (top of the series); further: nearly all actives have a fitted effect of over 30% in size; further: potency means the concentration at half of the fitted maximal effect
Outline: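 Myeloma cells (500 per well) were exposed to MIPE 4.0 compounds for 48 h at 37 °C, 5% CO2; viability was read as ATP luminescence with CellTiter-Glo, normalized to DMSO-only (100%) and media-only (0%) wells.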

[16] = Quantitative High-Throughput drug screen in 47 multiple myeloma cell lines against the NCATS MIPE library collection: KHM11_PLB cell viability assay (AID 1918962); conditions: KHM11 myeloma cell viability, CellTiter-Glo ATP luminescence, 48 h; series mostly up to 45.8 µM; further: nearly all actives have a fitted effect of over 35% in size; further: potency means the concentration at half of the fitted maximal effect
Outline: as §3

[17] = Quantitative High-Throughput drug screen in 47 multiple myeloma cell lines against the NCATS MIPE library collection: Karpas417_ECACC cell viability assay (AID 1918961); conditions: Karpas417 myeloma viability, CellTiter-Glo ATP luminescence, 48 h; viability (% of DMSO): at 45.8 µM (top of the series)
Outline: as §4

[18] = Quantitative High-Throughput drug screen in 47 multiple myeloma cell lines against the NCATS MIPE library collection: EJM_DSMZ cell viability assay (AID 1918926; further: nearly all actives have a fitted effect of over 30% in size); conditions: EJM myeloma cell viability, CellTiter-Glo ATP, 48 h; series mostly up to 45.8 µM
Outline: as §1

COc1cc2nccc(Oc3ccc(NC(=O)Nc4ccc(F)cc4F)c(F)c3)c2cc1OC
inactive: Potency [1] | Potency [2] | Potency [3] | Potency [4] | Potency [5] | Potency [6] | Potency [7] | Potency [9] | Potency [10] | Potency [12]
active: Potency [8] 20.9 µM | Potency [11] 11.8 µM

COc1cc(Nc2nc3ccccc3nc2NS(=O)(=O)c2ccc(NC(=O)c3ccc(C)c(OC)c3)cc2)cc(OC)c1
active: Potency [6] 13.2 µM | Potency [13] 16.6 µM | Potency [14] 23.5 µM

COc1ccc2cc1Oc1ccc(cc1)C[C@H]1c3cc(c(OC)cc3CCN1C)Oc1c(OC)c(OC)cc3c1[C@H](C2)N(C)CC3
active: Potency [1] 7.43 µM | Potency [3] 6.62 µM | Potency [4] 5.26 µM | Potency [5] 5.9 µM | Potency [6] 18.7 µM | Potency [9] 20.9 µM | Potency [10] 20.9 µM | Potency [15] 3.72 µM | Potency [11] 13.2 µM | Potency [12] 4.69 µM

COc1ccc(CCC(=O)Nc2nc3ccc(Cl)cc3s2)cc1OC
active: Potency [6] 14.8 µM
inactive: Potency [3] | Potency [4] | Potency [5] | Potency [16] | Potency [8] | Potency [15] | Potency [12]

C[C@@H]1CCO[C@H]2Cn3cc(C(=O)NCc4ccc(F)cc4F)c(=O)c(O)c3C(=O)N12
active: Potency [7] 23.5 µM | Potency [10] 18.7 µM | Potency [11] 20.9 µM
inactive: Potency [5] | Potency [9] | Potency [15] | Potency [12]

O=[N+]([O-])c1ccc(Nc2ccccc2-c2ccccc2)c2nonc12
inactive: Potency [2]
active: Potency [4] 20.9 µM | Potency [13] 26.4 µM | Potency [9] 18.7 µM | Potency [10] 18.7 µM | Potency [15] 20.9 µM

COc1cc2c(cc1OC)CC(=O)N(CCCN(C)C[C@H]1Cc3cc(OC)c(OC)cc31)CC2
active: Potency [3] 16.6 µM | Potency [10] 4.69 µM | Potency [12] 20.9 µM
inactive: Potency [2] | Potency [6] | Potency [13]

COc1c(C)c2c(c(O)c1CC=C(C)CCC(=O)O)C(=O)OC2
active: Potency [1] 0.935 µM | Potency [6] 4.69 µM | Potency [7] 9.35 µM | Potency [13] 0.935 µM | Potency [8] 4.69 µM | Potency [9] 4.18 µM | Potency [10] 13.2 µM | Potency [11] 3.32 µM | Potency [12] 14.8 µM
inactive: Potency [4] | Potency [5]

Cc1ccc(C(=O)N(CCCN)[C@@H](c2nc3cc(Cl)ccc3c(=O)n2Cc2ccccc2)C(C)C)cc1
active: Potency [5] 0.001 µM | Potency [16] 10.5 µM | Potency [8] 18.7 µM | viability (% of DMSO) [15] 70.3%
inactive: Potency [2] | Potency [17] | Potency [6] | Potency [7]

Cc1ccc(C(=O)N(CCCN)[C@@H](c2oc3cc(Cl)ccc3c(=O)c2Cc2ccccc2)C(C)C)cc1
active: Potency [1] 0.001 µM | Potency [3] 0.001 µM | Potency [5] 0.001 µM | Potency [16] 9.35 µM | Potency [8] 18.7 µM
inactive: Potency [2] | Potency [6] | Potency [15]

c1ccc(-c2oc3ncnc(NC[C@@H]4CCCO4)c3c2-c2ccccc2)cc1
inactive: Potency [1] | Potency [9]
active: Potency [4] 6.62 µM | Potency [5] 3.32 µM | Potency [13] 16.6 µM | Potency [8] 16.6 µM | Potency [15] 4.69 µM | Potency [11] 23.5 µM | Potency [12] 4.69 µM

CCCCC(C=O)NC(=O)C(CC(C)C)NC(=O)OCc1ccccc1 (stereo not drawn)
active: Potency [13] 16.6 µM | Potency [11] 20.9 µM
inactive: Potency [1] | Potency [3] | Potency [4] | Potency [5] | Potency [16] | Potency [9] | Potency [15] | Potency [12]

O=C(Nc1cccc2c(=O)cc(-c3nn[nH]n3)oc12)c1ccc(OCCCCc2ccccc2)cc1
inactive: Potency [18]
active: Potency [13] 18.7 µM | Potency [10] 18.7 µM | Potency [12] 20.9 µM | Potency [14] 14.8 µM
